In PubChem BioAssay (NCATS):
Inconclusive results are not listed. Entries that show only a call come without a potency. Activity calls are given as the source filed them. The call rests on the fitted dose curve; in most records, active means well fitted curve in the direction sought with a large enough effect; inconclusive means small, poorly fitted or top-dose-only effect, or another doubt; inactive means no such curve, though single readings can be large; an effect the other way counts as inactive or inconclusive.

Columns and labels:
[1] = P-glycoprotein substrates identified in KB-3-1 adenocarcinoma cell line, qHTS therapeutic library screen (AID 1346986); further: nearly all actives have a fitted effect of over 60% in size;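 further: potency means the concentration at half of the fitted maximal effect; potency is for cytotoxicity meaning loss of cell viability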
How it was run: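 Counter-screen: cherry-picked hits retested in the KB pair and in HEK-293 pcDNA/MDR-19 cells ± tariquidar. Primary screen used 72 h CellTiter-Glo viability in KB-3-1 and KB-8-5-11.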

[2] = P-glycoprotein substrates identified in KB-8-5-11 adenocarcinoma cell line, qHTS therapeutic library screen (AID 1346987); further: nearly all actives have a fitted effect of over 65% in size; further: potency means the concentration at half of the fitted maximal effect
How it was run: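 KB-8-5-11: colchicine-selected sub-line of KB-3-1 over-expressing P-gp; assay medium lacked colchicine. 72 h drug exposure at 37 degree C, CellTiter-Glo.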

[3] = Primary qHTS for inhibitors of nuclear receptor binding SET domain protein 2 (NSD2) in an isogenic RCH-ACV NSD2 p.E1099K mutant (9B) (AID 1645876); further: nearly all actives have a fitted effect of over 70% in size; further: potency means the concentration at half of the fitted maximal effect
[4] = Primary qHTS for inhibitors of nuclear receptor binding SET domain protein 2 (NSD2) in an RCH-ACV wild type WT cells (2C) (AID 1645877); further: nearly all actives have a fitted effect of over 70% in size; further: potency means the concentration at half of the fitted maximal effect
[5] = biological target: Glutathione peroxidase 1 (Homo sapiens) (UniProt P07203); test: Primary qHTS Assay for Inhibitors of Recombinant Selenoprotein Glutathione Peroxidase 1 (GPX1) (AID 1845191); further: nearly all actives have a fitted effect of over 65% in size
Glutathione peroxidase 1 (Homo sapiens), sequence (P07203 whole entry, looked up): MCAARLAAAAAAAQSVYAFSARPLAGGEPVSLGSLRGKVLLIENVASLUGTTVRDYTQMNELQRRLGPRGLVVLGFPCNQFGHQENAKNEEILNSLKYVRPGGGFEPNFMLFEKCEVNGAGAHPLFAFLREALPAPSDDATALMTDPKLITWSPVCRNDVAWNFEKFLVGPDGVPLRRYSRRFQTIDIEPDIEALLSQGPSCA
How it was run: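 10 nM GPX1 + cpd, 30 min RT; start w/ 1 mM GSH, 0.5 mM cumene hydroperoxide, 0.5 mM NADPH, 100 nM GR, 0.01% BSA; buffer 50 mM Tris-HCl pH 7.5, 2 mM EDTA, 150 mM NaCl; Fl 340/450, 0 & 15 min.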

Structure (SMILES)	Potency [1]	Potency [2]	Potency [3]	Potency [4]	Potency [5]
C=C(C)[C@@H]1CCC2=CC(=O)C[C@@H](C)[C@]2(C)C1	inactive	inactive	inactive	inactive	inactive
CSC(Cc1ccc(Cl)cc1)C(=O)Nc1ccc(Cl)cc1C(=O)O (stereo not given)	inactive	inactive	inactive	inactive	inactive
CC(C)CN(CC(=O)N(CCCN1CCCC1=O)CC(N)=O)C(=O)CNCCc1ccccc1F	inactive	inactive	inactive	inactive	inactive
CC1=CC(=O)C(C(C)C)=CC1=O	inactive	inactive	14600 nM (active)	6510 nM (active)	inactive
O=C(NCCO)c1cc(C(=O)NCCO)cc(C(=O)NCCO)c1	inactive	inactive	inactive	inactive	inactive
Cc1cc(Nc2nn(-c3ccccc3)c(=O)c3ccccc23)n[nH]1	6510 nM (active)	11600 nM (active)	1160 nM (active)	1030 nM (active)	inactive
CCN(CC)CCNc1ccc2ncn3c4ccc(O)cc4c(=O)c1c23	1300 nM (active)	1300 nM (active)	65.1 nM (active)	58 nM (active)	inactive
